Screening data as filed in PubChem.
Rab9 prom act = qHTS Assay for Rab9 Promoter Activators. 320,000 tested, 2.8% active. Potency, µM (top dose mostly 9.22 µM), hits mostly activators. Huh7 Rab9 promoter-luciferase reporter, luminescence, 24 h; also: nearly all actives have a fitted effect of over 60% in size
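Steps: seed 1500 Huh7 Rab9-luc cells per well, rest 2 h at 37 °C; add compound in DMSO; incubate 24 h; add luciferase reagent, 10 min ambient; read luminescence.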
SMN2 splice enh = qHTS Assay for Enhancers of SMN2 Splice Variant Expression | HEK293 SMN2-luciferase splicing reporter, luminescence, 30-36 h | Potency, µM (doses to about 46.1 µM), hits mostly activators | 210,000 tested, 2.8% active | AID 1458, 2008; also: nearly all actives have a fitted effect of over 55% in size
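HEK293 cells carry an SMN2 minigene-luciferase reporter in which exon 7 inclusion puts luciferase in frame. Cells were seeded at 2000 cells/well, attached for 10-12 hours, then exposed to compounds for 30-36 hours at 37C before ONE-Glo luminescence.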
KinaseGlo FLuc = Counterscreen for Luciferase (Kinase-Glo TM) Inhibition; Luciferin 4-monooxygenase (Photuris pensylvanica), Q27757; Kinase-Glo luciferase, ATP luminescence, 8 min; Potency, µM (doses to about 38.3 µM), hits mostly inhibitors; 200,000 tested, 0.28% active; AID 1379, 2008; also: nearly all actives have a fitted effect of over 60% in size
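Light output from Kinase-Glo luciferase with luciferin and 10 uM ATP in 50 mM imidazole pH 7.2, KCl, MgCl2, Tween 20, BSA; compound pin-delivered, 8-min ambient incubation, then luminescence read.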
FLuc modulator = qHTS profiling assay for firefly luciferase inhibitor/activator using purifed enzyme and Km concentrations of substrates (counterscreen for miR-21 project); Luciferin 4-monooxygenase (Photinus pyralis), P08659; purified FLuc, Km substrates, luminescence inhibition; Potency, µM (highest dose often 57.5 µM), usual class: inhibitors; 360,000 tested, 6.9% active; AID 588342, 2011; also: nearly all actives have a fitted effect of over 55% in size
Target sequence (P08659 whole entry, looked up): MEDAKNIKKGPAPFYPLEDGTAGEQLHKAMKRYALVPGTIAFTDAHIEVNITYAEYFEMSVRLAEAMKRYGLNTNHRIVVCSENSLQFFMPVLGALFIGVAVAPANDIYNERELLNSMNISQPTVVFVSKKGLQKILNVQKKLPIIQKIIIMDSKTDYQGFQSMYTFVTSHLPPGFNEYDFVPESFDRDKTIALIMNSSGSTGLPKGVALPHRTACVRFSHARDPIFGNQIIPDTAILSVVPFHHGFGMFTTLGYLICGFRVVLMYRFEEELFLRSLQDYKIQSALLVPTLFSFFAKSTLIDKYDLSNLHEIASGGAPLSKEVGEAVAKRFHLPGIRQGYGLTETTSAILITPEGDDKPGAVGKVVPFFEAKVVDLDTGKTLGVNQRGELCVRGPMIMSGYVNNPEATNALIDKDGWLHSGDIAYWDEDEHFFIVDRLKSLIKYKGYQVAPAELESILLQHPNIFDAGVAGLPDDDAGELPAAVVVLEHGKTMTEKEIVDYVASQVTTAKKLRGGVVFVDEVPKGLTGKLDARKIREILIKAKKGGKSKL
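Purified P. pyralis luciferase, 10 nM final, with Km-level 10 uM D-luciferin and 10 uM ATP in 50 mM Tris acetate pH 7.5, 10 mM Mg acetate, 0.01% Tween-20, 0.05% BSA; 6-point qHTS titration about 60 µM downward; luminescence read.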
ELG1 genotoxic = qHTS screen for small molecules that induce genotoxicity in human embryonic kidney (HEK293T) cells expressing luciferase-tagged ELG1; HEK293T ELG1-luciferase reporter, luminescence, 16 h; Potency, µM (doses to about 46 µM), usual class: activators; 330,000 tested, 1.3% active; AID 504466, 2011; also: nearly all actives have a fitted effect of over 60% in size
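Cells (2,000/well) expressing the ELG1-luciferase fusion are dosed by pin tool and kept 16 hr at 37 °C, 5% CO2. Signal comes from ONE-Glo luciferase reagent after 30 min at room temperature.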
NPC1 promoter act = qHTS Assay for NPC1 Promoter Activators | 320,000 tested, 2.4% active | Potency, µM (titrated, usually from 9.22 µM), actives largely listed as activators | Huh7 NPC1 promoter luciferase reporter, 24 h | AID 485313, 2010; also: nearly all actives have a fitted effect of over 60% in size
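Huh7 reporter cells (NPC1 promoter driving luciferase) are dosed with compound for 24 h at 37 °C, 5% CO2; luciferase detection reagent is then added and luminescence measured after 10 min at ambient temperature.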
Each line names hits and unclear results; the compound was inactive in the other large screens; ! = a repeat was not active. The list is not random: actives were taken first. Their share in the collection is about 7.5%. Calls follow the shape of the dose curve; as a rule, active = well fitted curve in the direction sought with a large enough effect; inconclusive = small, poorly fitted or top-dose-only effect, or another doubt; inactive = no such curve, though single readings can be large; an effect the other way counts as inactive or inconclusive.

O=C(CCc1nnc2n(Cc3ccc(F)cc3)c(=O)c3ccccc3n12)N1CCN(c2ccccn2)CC1	none (no result: SMN2 splice enh, KinaseGlo FLuc)
NC(=O)C1CCN(C(=O)Cc2ccsc2)CC1	none (no result: SMN2 splice enh, KinaseGlo FLuc)
COc1cccc(/C=N/Nc2nc3ccccc3n3cnnc23)c1	none
Cc1onc(-c2ccccc2Cl)c1C(=O)Nc1nnc(C(C)C)s1	none
CCN1CCN(C(c2ccc(C)cc2)c2sc3nc(-c4ccco4)nn3c2O)CC1 (centres undefined)	none (no result: Rab9 prom act, SMN2 splice enh, KinaseGlo FLuc, ELG1 genotoxic, NPC1 promoter act)
CCCCC(=O)Nc1cccc(-c2cn3ccsc3n2)c1	FLuc modulator 15µM
O=C(Nc1nccs1)c1cc(Cl)nc2ccccc12	none (no result: SMN2 splice enh, KinaseGlo FLuc)
COc1ccc(-c2cc(C(=O)Nc3ccc(O)cc3)c3ccccc3n2)cc1OC	FLuc modulator 5.4µM (no result: SMN2 splice enh, KinaseGlo FLuc)
Cc1csc(NC(=O)c2ccco2)n1	none
CCOc1ccc(-c2nnc(SCC(=O)NC3CC3)o2)cc1	FLuc modulator inconclusive (no result: SMN2 splice enh, KinaseGlo FLuc)
COc1ccc(C(=O)N/N=C/c2ccc3cccc(OCc4ccccc4)c3n2)cc1	FLuc modulator 1.5µM
c1ccc2nc3c(nc2c1)OCC1CCCCN31 (centres undefined)	Rab9 prom act 2.5µM, FLuc modulator 3.8µM, ELG1 genotoxic inconclusive, NPC1 promoter act 4.5µM (no result: SMN2 splice enh, KinaseGlo FLuc)
COc1cccc(N2CCN(C(=O)C3CCCN(S(=O)(=O)c4ccc(Br)s4)C3)CC2)c1 (centres undefined)	none (no result: Rab9 prom act, KinaseGlo FLuc, ELG1 genotoxic, NPC1 promoter act)
COC1=C/C(=C/c2c(N)n3cc(C)sc3nc2=O)C=CC1=O	FLuc modulator 3.8µM
COc1cc(-c2noc(C3CCCN(C(=O)c4ccccc4)C3)n2)cc(OC)c1OC (centres undefined)	none (no result: SMN2 splice enh, KinaseGlo FLuc)
COc1ccc(OC)c(Nc2nc(=O)c3cccnc3s2)c1	KinaseGlo FLuc 11.2µM, FLuc modulator 16.9µM
O=C(CSc1nc2ccccc2s1)N/N=C/c1ccccc1C(=O)O	FLuc modulator inconclusive, ELG1 genotoxic inconclusive (no result: SMN2 splice enh, KinaseGlo FLuc)
COc1ccc(NC(=O)Nc2nnc(-c3cccs3)s2)cc1	Rab9 prom act 4µM, FLuc modulator inconclusive, NPC1 promoter act 4.5µM (no result: SMN2 splice enh, KinaseGlo FLuc)
COc1ccc(NC(=S)c2ccccc2)cc1	Rab9 prom act inconclusive, SMN2 splice enh 14µM, FLuc modulator 11µM, ELG1 genotoxic inconclusive, NPC1 promoter act inconclusive
Cc1cc2ncc(-c3ncc(C(F)(F)F)cc3Cl)cn2n1	Rab9 prom act 0.4µM, SMN2 splice enh 1.3µM, FLuc modulator 1.3µM, ELG1 genotoxic inconclusive, NPC1 promoter act 0.71µM
CC1CCCC(NC(=O)c2ccc3c(SCC(=O)O)c4c(nc3c2)CCC4)C1C (centres undefined)	FLuc modulator 17µM (no result: SMN2 splice enh, KinaseGlo FLuc)
Cc1ccc(-c2nnc(N3CC(C)OC(C)C3)c3ccccc23)cc1 (centres undefined)	none
CC(=C/c1ccco1)/C=N/NC(=O)CSc1nnc(SCc2ccc(C)cc2)s1	FLuc modulator 2.69µM
Cc1ccc(-c2n[nH]c(=O)c3ccccc23)cc1S(=O)(=O)N(C)C	none (no result: SMN2 splice enh, KinaseGlo FLuc)
O=C(c1cccc(S(=O)(=O)N2CCOCC2)c1)N1CCN(C/C=C/c2ccccc2)CC1	none (no result: SMN2 splice enh, KinaseGlo FLuc)
O=C(OCC(=O)C12CC3CC(CC(C3)C1)C2)c1ccc(O)cc1	none (no result: Rab9 prom act, SMN2 splice enh, KinaseGlo FLuc, FLuc modulator, NPC1 promoter act)
CCCCNC(=O)N(C)c1nc2ccccc2s1	Rab9 prom act 1.8µM, FLuc modulator 13µM, ELG1 genotoxic inconclusive, NPC1 promoter act inconclusive (no result: SMN2 splice enh)
Clc1cccc(CSc2ccc(-c3cccnc3)nn2)c1	FLuc modulator inconclusive
Clc1cccc(Cl)c1C1=NOC(c2nnc(-c3ccccc3)o2)C1 (centres undefined)	Rab9 prom act inconclusive, FLuc modulator 19µM (no result: SMN2 splice enh, KinaseGlo FLuc)
O=C(O)C1CCN(S(=O)(=O)Cc2ccccc2)CC1	none (no result: SMN2 splice enh, KinaseGlo FLuc)
CCc1cccc(OCC2Cn3c(nc4c3c(=O)[nH]c(=O)n4C)O2)c1 (centres undefined)	none (no result: SMN2 splice enh, KinaseGlo FLuc)
CCCCOc1ccc(C(=S)N2CCC(C(N)=O)CC2)cc1	Rab9 prom act 4.5µM, SMN2 splice enh inconclusive, FLuc modulator 24µM, ELG1 genotoxic inconclusive, NPC1 promoter act inconclusive
COc1ccc(C(=O)Cc2cc(OC)c(OC)cc2[N+](=O)[O-])c(OC)c1	FLuc modulator 17µM
O=C(O)COc1ccc(-c2nccc(-c3ccccn3)n2)cc1	FLuc modulator 3.4µM
O=C(O)c1c2c(nc3ccccc13)/C(=C/c1ccc(O)cc1)CC2	Rab9 prom act inconclusive, FLuc modulator 0.54µM, NPC1 promoter act inconclusive
Brc1ccc(-c2csc(N3CCC(c4ccccc4)C3)n2)cc1 (centres undefined)	Rab9 prom act inconclusive, FLuc modulator 6µM, NPC1 promoter act inconclusive
CC(C)[C@@H](N)C(=O)N/N=C/c1ccc2ncccc2c1	FLuc modulator inconclusive (no result: SMN2 splice enh, KinaseGlo FLuc)
Cc1cccc(-c2cc3c(N=O)c4ccccc4c-3n[nH]2)c1	Rab9 prom act 1.26µM, SMN2 splice enh 3.16µM, KinaseGlo FLuc 10µM, FLuc modulator 0.536µM, ELG1 genotoxic inconclusive, NPC1 promoter act 0.708µM
Cc1ccc(/C(O)=C/C(=O)C(=O)NC23CC4CC(CC(C4)C2)C3)cc1	Rab9 prom act 3.16µM, FLuc modulator 16.9µM, NPC1 promoter act inconclusive (no result: SMN2 splice enh, KinaseGlo FLuc)
Cc1ccc(-n2cnc3cc(NCc4cccs4)ccc32)cc1	Rab9 prom act inconclusive, FLuc modulator 11µM, ELG1 genotoxic 9.2µM, NPC1 promoter act inconclusive
CC(C)(C)c1ccc(C(=O)NCc2nnc(SCC(=O)NC3CCCC3)o2)cc1	FLuc modulator inconclusive (no result: SMN2 splice enh, KinaseGlo FLuc)
COc1ccc(NC(=S)NC(=O)c2ccccc2Cl)cc1	Rab9 prom act inconclusive, FLuc modulator inconclusive (no result: SMN2 splice enh)
COc1ccc(OCC(=O)OCc2cc(=O)n3nc(C4CCCCC4)sc3n2)cc1	none (no result: Rab9 prom act, SMN2 splice enh, KinaseGlo FLuc, ELG1 genotoxic, NPC1 promoter act)
COc1ccc(C(=S)N2CCC(C(N)=O)CC2)cc1Br	none
CC(C)(C)CC(=O)Nc1ccc(Nc2ccccc2)cc1	Rab9 prom act 3.2µM, FLuc modulator 12µM
COc1ccc(N2C(=O)c3ccccc3NC2c2ccc(OC)c(CSc3ccccn3)c2)cc1 (centres undefined)	SMN2 splice enh inconclusive, FLuc modulator inconclusive, ELG1 genotoxic inconclusive, NPC1 promoter act inconclusive
